# Reference: the antibiotic and cytotoxicity screens of Wong et al. (2023)
# Hit rate of the full screen: of about 39,000 compounds, about 3,300 (8.5%) were called active. This is one part of a sample in which actives are shown more often than they occur.
# Test system: HepG2
# Assay: cytotoxicity call (relative viability < 0.9)
# Conditions: 10 µM
row,Structure (SMILES),cytotoxicity call
1,C[C@H]1CN([C@@H](C)CO)C(=O)c2cccc(NC(=O)Nc3cccc4ccccc34)c2O[C@@H]1CN(C)C(=O)Nc1ccc(C(F)(F)F)cc1,active
2,C[C@H]1CCCCO[C@H](CN(C)Cc2ccncc2)[C@@H](C)CN([C@@H](C)CO)C(=O)c2cc(NC(=O)NC3CCCCC3)ccc2O1,inactive
3,C[C@H](CO)N1C[C@H](C)[C@H](CN(C)Cc2ccc(C(F)(F)F)cc2)Oc2c(NC(=O)c3ccc(-c4nccs4)cc3)cccc2C1=O,inactive
4,Cc1ccc(S(=O)(=O)N[C@H](C(=O)NCCn2cc(-c3cccc(/C=C/C(=O)NO)c3)nn2)C(C)C)cc1,inactive
5,COc1ccc(NC(=O)N(C)C[C@@H]2Oc3c(NC(=O)c4ccc(-c5nccs5)cc4)cccc3C(=O)N([C@@H](C)CO)C[C@H]2C)cc1,inactive
6,C[C@@H]1CN([C@H](C)CO)C(=O)c2cc(NC(=O)Nc3ccc4c(c3)OCO4)ccc2O[C@@H]1CN(C)C(=O)Nc1cccc2ccccc12,inactive
7,Cc1ccc(S(=O)(=O)Nc2cccc3c2O[C@H](CN(C)Cc2ccc(C(F)(F)F)cc2)[C@@H](C)CN([C@@H](C)CO)C3=O)cc1,inactive
8,C[C@H]1CN([C@@H](C)CO)C(=O)c2cccc(NC(=O)c3cnccn3)c2O[C@@H]1CN(C)C(=O)Nc1ccc(F)cc1,inactive
9,C[C@@H]1CN([C@@H](C)CO)C(=O)Cc2cc(NC(=O)Nc3ccc(F)cc3)ccc2O[C@@H]1CN(C)Cc1ccc(C(F)(F)F)cc1,active
10,C[C@@H]1CN([C@@H](C)CO)C(=O)c2cccc(NC(=O)C3CCCCC3)c2O[C@@H]1CN(C)C(=O)Nc1cccc2ccccc12,inactive
11,Cc1ccc(S(=O)(=O)Nc2ccc3c(c2)C(=O)N([C@H](C)CO)C[C@H](C)[C@@H](CN(C)CC2CCCCC2)OCCCC[C@H](C)O3)cc1,inactive
12,Cc1ccc(S(=O)(=O)Nc2ccc3c(c2)C(=O)N([C@H](C)CO)C[C@H](C)[C@@H](CN(C)Cc2ccc4c(c2)OCO4)OCCCC[C@@H](C)O3)cc1,inactive
13,CCOC(=O)N(C)C[C@@H]1OCc2cn(nn2)CCCC(=O)N([C@@H](C)CO)C[C@@H]1C,inactive
14,C[C@H]1CN([C@@H](C)CO)C(=O)c2cc(C#Cc3cccnc3)cnc2O[C@@H]1CN(C)Cc1ccc(F)cc1,inactive
15,NCCCC[C@@H](N)C(=O)N[C@@H](Cc1c[nH]c2ccccc12)C(=O)N[C@@H](CCCCN)C(=O)O,inactive
16,CN(C)CCCNC(=O)C[C@H]1CC[C@H]2[C@@H](COc3ccc(NC(=O)c4ccc5c(c4)OCO5)cc3C(=O)N2C)O1,inactive
17,C[C@H]1CN([C@@H](C)CO)C(=O)Cc2cc(NS(=O)(=O)c3ccc(F)cc3)ccc2O[C@H]1CN(C)C(=O)Nc1cccc2ccccc12,inactive
18,COc1ccc(NC(=O)N(C)C[C@H]2OCCCC[C@@H](C)Oc3ccc(NC(=O)C4CCCCC4)cc3C(=O)N([C@H](C)CO)C[C@@H]2C)cc1,inactive
19,Cn1nnnc1NCc1ccccc1,inactive
20,C[C@@H]1CN([C@@H](C)CO)C(=O)c2cccc(NC(=O)C3CCCCC3)c2O[C@H]1CN(C)Cc1ccc(Cl)c(Cl)c1,inactive
21,C[C@H]1CN([C@@H](C)CO)C(=O)c2cccc(NC(=O)C3CC3)c2O[C@H]1CN(C)S(=O)(=O)c1ccc(F)cc1,inactive
22,C[C@@H]1CN([C@@H](C)CO)C(=O)c2cc(/C=C/c3ccccc3)cnc2O[C@@H]1CN(C)C(=O)CN1CCOCC1,inactive
23,COc1ccc(-c2cc(=O)c3c(O)cc(OC)cc3o2)cc1,inactive

row,Structure (SMILES),cytotoxicity call
1,COc1ccc(-c2csc(C(C#N)=C3CCCCC3)n2)cc1,inactive
2,C[C@@H]1CN([C@@H](C)CO)C(=O)Cc2cc(NS(C)(=O)=O)ccc2O[C@@H]1CN(C)Cc1ccc(C(=O)O)cc1,inactive
3,Clc1ccc(CSC(Cn2ccnc2)c2ccc(Cl)cc2Cl)cc1.O=[N+]([O-])O (stereo unspecified),active
4,C[C@H](CO)N1C[C@H](C)[C@@H](CN(C)S(=O)(=O)c2cn(C)cn2)Oc2c(NC(=O)c3nc4ccccc4s3)cccc2C1=O,inactive
5,C[C@@H]1CN([C@@H](C)CO)C(=O)c2cc(NC(=O)Nc3ccc(C(F)(F)F)cc3)ccc2O[C@H]1CN(C)Cc1ccc(C(=O)Nc2ccccc2N)cc1,active
6,O=C(C[C@@H]1CC[C@H]2[C@@H](COC[C@@H](O)CN2S(=O)(=O)c2ccccc2Cl)O1)NCc1ccccc1Cl,inactive
7,C[C@H]1CN([C@@H](C)CO)C(=O)Cc2cc(NC(=O)Nc3ccc(C(F)(F)F)cc3)ccc2O[C@@H]1CN(C)C(=O)Nc1ccccc1,inactive
8,C[C@@H]1CCCCO[C@H](CN(C)Cc2ccncc2)[C@H](C)CN([C@@H](C)CO)C(=O)c2cc(NC(=O)CCC(F)(F)F)ccc2O1,inactive
9,Nc1ccc(-n2cc(CCC(=O)NO)nn2)cc1,inactive
10,C[C@H]1CN([C@@H](C)CO)S(=O)(=O)c2ccc(C#CCN(C)C)cc2O[C@H]1CN(C)S(=O)(=O)c1cccc(F)c1,inactive
11,Cc1cc(O)cc2c1O[C@](C)(CCC[C@H](C)CCC[C@H](C)CCCC(C)C)CC2,inactive
12,C[C@H](CO)N1C[C@H](C)[C@H](CN(C)S(=O)(=O)c2ccc(Cl)cc2)OCCCC[C@H](C)Oc2ccc(NC(=O)Nc3ccc(C(F)(F)F)cc3)cc2C1=O,active
13,C[C@@H]1CCCCO[C@@H](CN(C)Cc2ccccc2)[C@@H](C)CN([C@H](C)CO)C(=O)c2cc(NC(=O)NC3CCCCC3)ccc2O1,inactive
14,COc1ccc(S(=O)(=O)Nc2ccc3c(c2)C(=O)N([C@@H](C)CO)C[C@H](C)[C@H](CN(C)Cc2ccc(C(F)(F)F)cc2)OCCCC[C@@H](C)O3)cc1,inactive
15,C[C@H](CO)N1C[C@H](C)[C@H](CN(C)S(=O)(=O)c2ccc(F)cc2)Oc2ncc(C#CC(C)(C)O)cc2C1=O,inactive
16,C[C@H](CO)N1C[C@H](C)[C@H](CN(C)C(=O)Nc2ccc(C(F)(F)F)cc2)Oc2ccc(NC(=O)NC3CCCCC3)cc2C1=O,active
17,C[C@H](CO)N1C[C@H](C)[C@@H](CN(C)Cc2ccc(C(=O)Nc3ccccc3N)cc2)Oc2ccc(NC(=O)Nc3ccc4c(c3)OCO4)cc2CC1=O,inactive
18,O=C(C[C@@H]1CC[C@H](NC(=O)CN2CCOCC2)[C@H](CO)O1)NCc1cccc(F)c1,inactive
19,C[C@@H]1CN([C@H](C)CO)C(=O)c2cc(NS(=O)(=O)c3cn(C)cn3)ccc2O[C@@H](C)CCCCO[C@@H]1CN(C)C(=O)CCCN(C)C,inactive
20,C[C@@H]1CCCCO[C@@H](CN(C)Cc2ccc(Cl)c(Cl)c2)[C@@H](C)CN([C@H](C)CO)C(=O)c2cc(NS(C)(=O)=O)ccc2O1,inactive
21,Cc1ccc(S(=O)(=O)Nc2cccc3c2O[C@@H](CN(C)S(=O)(=O)c2ccccc2)[C@H](C)CN([C@H](C)CO)C3=O)cc1,inactive
22,COc1ccc(NC(=O)Nc2ccc3c(c2)C(=O)N([C@@H](C)CO)C[C@H](C)[C@@H](CN(C)Cc2ccc(-c4ccccc4)cc2)O3)cc1,inactive
23,Cc1ccc(S(=O)(=O)N(C)C[C@H]2Oc3cc(C#Cc4ccncc4)ccc3S(=O)(=O)N([C@H](C)CO)C[C@@H]2C)cc1,active

row,Structure (SMILES),cytotoxicity call
1,COCC#Cc1cnc2c(c1)C(=O)N([C@@H](C)CO)C[C@H](C)[C@@H](CN(C)S(=O)(=O)c1cn(C)cn1)O2,active
2,Cc1nc(-c2ccc(Cl)cc2)c(-c2ccccc2)s1,active
3,C[C@@H]1CCCCO[C@H](CN(C)C(=O)CCCN(C)C)[C@H](C)CN([C@@H](C)CO)C(=O)c2cc(NC(=O)Nc3ccc(F)cc3)ccc2O1,inactive
4,COc1ccc(C#Cc2cnc3c(c2)C(=O)N([C@H](C)CO)C[C@H](C)[C@H](CN(C)S(=O)(=O)c2ccc(C)cc2)O3)cc1OC,inactive
5,COc1cc2c3cc1Oc1cc(ccc1O)CC1c4c(cc(OC)c(O)c4Oc4ccc(cc4)CC3N(C)CC2)CC[N+]1(C)C.Cl.O.O.O.O.O.[Cl-] (stereo unspecified),inactive
6,COc1ccc(NC(=O)N(C)C[C@@H]2Oc3ccc(NC(=O)C4CC4)cc3CC(=O)N([C@H](C)CO)C[C@H]2C)cc1,inactive
7,COc1ccc(S(=O)(=O)N(C)C[C@@H]2Oc3c(NC(=O)Nc4cccc5ccccc45)cccc3C(=O)N(C(C)C)C[C@H]2C)cc1,inactive
8,CC[C@H](C(=O)N1CCCC[C@H]1C(=O)O[C@H](CCc1ccc(OC)c(OC)c1)c1cccc(OCC(=O)NCCNC(=O)COc2cccc([C@@H](CCc3ccc(OC)c(OC)c3)OC(=O)[C@@H]3CCCCN3C(=O)[C@@H](CC)c3cc(OC)c(OC)c(OC)c3)c2)c1)c1cc(OC)c(OC)c(OC)c1,inactive
9,C[C@@H]1CN([C@@H](C)CO)C(=O)Cc2cc(NS(=O)(=O)c3ccc(Cl)cc3)ccc2O[C@@H]1CN(C)Cc1ccc(-c2ccccc2)cc1,inactive
10,CN1CCN(C(=O)C[C@H]2CC[C@@H]3[C@H](COC[C@H](O)CN3C(=O)C3CCOCC3)O2)CC1,inactive
11,NNCCc1ccccc1,inactive
12,C[C@H]1CN([C@@H](C)CO)C(=O)c2cccc(NS(=O)(=O)c3ccc(F)cc3)c2O[C@H]1CN(C)C(=O)Nc1ccc(C(F)(F)F)cc1,inactive
13,C[C@@H]1CN([C@H](C)CO)C(=O)c2cc(NC(=O)Nc3cccc4ccccc34)ccc2O[C@@H](C)CCCCO[C@H]1CN(C)Cc1ccc2c(c1)OCO2,active
14,c1ccc2c(-c3cn[nH]c3)ccnc2c1,inactive
15,CC(C)NC(=O)N(C)C[C@H]1Oc2ccc(NC(=O)CCC(F)(F)F)cc2CC(=O)N([C@@H](C)CO)C[C@@H]1C,active
16,C[C@H](CO)N1C[C@H](C)[C@@H](CN(C)Cc2ccc(Oc3ccccc3)cc2)Oc2c(NC(=O)c3nc4ccccc4s3)cccc2C1=O,active
17,C[C@@H]1CCCCO[C@@H](CN(C)Cc2ccccc2)[C@H](C)CN([C@H](C)CO)C(=O)c2cc(NC(=O)Nc3ccc(C(F)(F)F)cc3)ccc2O1,active
18,C[C@@H]1CN([C@@H](C)CO)C(=O)Cc2cc(NC(=O)Nc3cccc4ccccc34)ccc2O[C@@H]1CN(C)C(=O)NC1CCCCC1,active
19,Cc1noc(C)c1NC(=O)N(C)C[C@@H]1Oc2c(NC(=O)NC(C)C)cccc2C(=O)N([C@@H](C)CO)C[C@@H]1C,inactive
20,O=S1(=O)C[C@H](NCCO)[C@@H](O)C1,inactive
21,C[C@@H]1CN([C@@H](C)CO)C(=O)c2cc(NC(=O)Nc3ccc(C(F)(F)F)cc3)ccc2O[C@@H](C)CCCCO[C@H]1CN(C)Cc1ccncc1,inactive
22,COC(=O)[C@@H](Cc1ccc(-n2cc(COc3ccccc3/C=C(C)/C=C/C(=O)NO)nn2)cc1)N1CC(/C=C/C2CC2)=C[C@H]1[C@H](O)Cc1ccccc1,inactive
23,O=CN[C@H](Cc1ccccc1)C(=O)O,inactive
